Laboratory results reported in PubChem BioAssay (Tox21).
Activity calls are given as the source filed them. A call without a number means that no potency is given here. Calls come from the whole dose curve.

The compounds below were run against Acetylcholinesterase (Homo sapiens) (UniProt P22303) (assay: Acetylcholinesterase (AChE) small molecule antagonists: enzyme-based qHTS assay with human liver microsomes (AID 1347399; note: nearly all actives have a fitted effect of over 60% in size)). Conditions: Potency: qHTS inhibition; series mostly up to 115 µM.
Chain of Acetylcholinesterase (Homo sapiens) (P22303 whole entry, looked up): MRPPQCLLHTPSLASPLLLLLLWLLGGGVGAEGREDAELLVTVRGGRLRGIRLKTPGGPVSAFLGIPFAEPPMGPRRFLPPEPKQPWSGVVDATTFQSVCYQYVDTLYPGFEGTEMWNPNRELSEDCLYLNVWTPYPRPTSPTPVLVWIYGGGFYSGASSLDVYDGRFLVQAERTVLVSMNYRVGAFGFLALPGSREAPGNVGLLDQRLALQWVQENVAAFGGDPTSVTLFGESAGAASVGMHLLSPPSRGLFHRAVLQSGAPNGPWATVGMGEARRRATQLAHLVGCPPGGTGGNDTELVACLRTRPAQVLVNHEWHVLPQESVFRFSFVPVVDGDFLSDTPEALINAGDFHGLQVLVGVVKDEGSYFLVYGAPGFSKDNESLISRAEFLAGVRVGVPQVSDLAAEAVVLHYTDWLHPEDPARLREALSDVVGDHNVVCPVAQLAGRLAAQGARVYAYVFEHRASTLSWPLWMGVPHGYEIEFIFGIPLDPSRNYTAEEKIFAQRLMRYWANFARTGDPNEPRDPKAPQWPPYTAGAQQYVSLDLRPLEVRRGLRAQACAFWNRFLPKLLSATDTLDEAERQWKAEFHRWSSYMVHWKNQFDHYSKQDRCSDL
Outline: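 Recombinant human AChE (50 mU/mL in the enzyme mix) and human liver microsomes (0.25 mg/mL final) were preincubated with compound and NADPH (0.25 mg/mL final) for 30 min at 37 C. Acetylthiocholine/DTNB was then added; thiocholine was read colorimetrically after 10 min at room temperature.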
In the case of `O=C(Cl)c1ccc(Cl)cc1`, the Potency is reported as “inactive”. `Fc1cccc(Cl)c1CCl` was tested, and the Potency was “inactive”. For `Nc1ccc(Cc2ccc(N)c(Cl)c2)cc1Cl`, the Potency was “inactive”. With `O=[N+]([O-])c1cc([N+](=O)[O-])c2ccccc2c1` the Potency was “inactive”. With `CC(C)(O)c1cnn2c(-c3ccc(F)c(-c4c(F)cccc4C#N)c3)cnc2n1` the Potency was “inactive”. With `COc1ccc([N+](=O)[O-])cc1O` the Potency was “inactive”. In the case of `N#C/C=C/c1ccccc1`, the Potency is reported as “inactive”. With `N#CCCO` the Potency was “inactive”. For `COc1cc(C=O)cc2c1[C@H](COC(N)=O)[C@]1(OC(C)=O)ON2C[C@H]2[C@@H]1N2C(C)=O`, the Potency was “inactive”. `O=c1ssc(Cl)c1Cl` was tested, and the Potency was “inactive”. For `ClCc1ccc(Cl)cc1Cl`, the Potency was “inactive”. For `O=c1[nH]c2ccccc2n1C1CCN(CCCC(c2ccc(F)cc2)c2ccc(F)cc2)CC1`, the Potency was “inactive”. With `COC(=O)N(C(=O)N1CO[C@@]2(C(=O)OC)Cc3cc(Cl)ccc3C2=N1)c1ccc(OC(F)(F)F)cc1` the Potency was “inactive”. In the case of `COc1ccc(OC)c(C=O)c1`, the Potency is reported as “inactive”. For `CC(C)(C)C(O)C(Oc1ccc(-c2ccccc2)cc1)n1cncn1` (stereo not given), the Potency was “inactive”. With `COP(N)(=S)OC` the Potency was “inactive”. For `Oc1ccc(I)cc1`, the Potency was “inactive”. With `O=C(CCCN1CCC2(CC1)C(=O)NCN2c1ccccc1)c1ccc(F)cc1` the Potency was “inactive”. `Nc1ccccc1C(=O)Oc1ccc2ccccc2c1` was tested, and the Potency was “inactive”. With `NC(=O)c1ccc(N)nc1` the Potency was “inactive”.
